Reference: PubChem BioAssay (NCATS)
Records with an inconclusive call do not appear. Entries that show only a call come without a potency. Values without a mark were called inactive. Activity calls are given as the source filed them. The call rests on the fitted dose curve; in most records, active means well fitted curve in the direction sought with a large enough effect; inconclusive means small, poorly fitted or top-dose-only effect, or another doubt; inactive means no such curve, though single readings can be large; an effect the other way counts as inactive or inconclusive.

What was measured:
[1] = biological target: Rap guanine nucleotide exchange factor 3 (Homo sapiens) (UniProt O95398); test: Confirmatory qHTS for agonist of cAMP-regulated guanine nucleotide exchange factor 3 (EPAC1) (AID 1645881);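 further: EPAC1 catalysed release of BODIPY-GDP from Rap1B seen as fluorescence loss; nearly all actives have a fitted effect of over 75% in size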
Rap guanine nucleotide exchange factor 3 (Homo sapiens), sequence (O95398 whole entry, looked up): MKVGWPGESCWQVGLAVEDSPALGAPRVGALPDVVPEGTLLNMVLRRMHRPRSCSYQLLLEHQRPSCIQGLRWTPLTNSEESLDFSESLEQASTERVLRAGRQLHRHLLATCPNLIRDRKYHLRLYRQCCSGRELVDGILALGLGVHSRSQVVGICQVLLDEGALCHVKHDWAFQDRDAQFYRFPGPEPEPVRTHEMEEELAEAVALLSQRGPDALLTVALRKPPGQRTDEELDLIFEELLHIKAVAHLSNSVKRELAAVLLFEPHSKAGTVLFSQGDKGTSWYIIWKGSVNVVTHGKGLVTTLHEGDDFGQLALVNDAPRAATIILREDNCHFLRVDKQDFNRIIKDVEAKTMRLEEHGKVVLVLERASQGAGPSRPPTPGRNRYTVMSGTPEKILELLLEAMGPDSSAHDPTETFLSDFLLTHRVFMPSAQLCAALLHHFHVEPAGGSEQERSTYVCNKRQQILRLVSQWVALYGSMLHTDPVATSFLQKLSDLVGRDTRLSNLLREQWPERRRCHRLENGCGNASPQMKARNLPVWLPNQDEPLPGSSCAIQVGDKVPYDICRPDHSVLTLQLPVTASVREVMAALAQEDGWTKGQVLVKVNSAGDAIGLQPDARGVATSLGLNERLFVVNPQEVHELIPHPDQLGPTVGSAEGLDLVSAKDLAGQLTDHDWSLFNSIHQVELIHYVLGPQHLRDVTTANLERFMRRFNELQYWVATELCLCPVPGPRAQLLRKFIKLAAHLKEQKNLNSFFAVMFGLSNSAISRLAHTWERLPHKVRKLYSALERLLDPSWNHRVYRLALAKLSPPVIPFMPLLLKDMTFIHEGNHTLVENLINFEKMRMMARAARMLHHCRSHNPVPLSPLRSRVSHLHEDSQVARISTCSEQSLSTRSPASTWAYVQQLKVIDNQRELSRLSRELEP

[2] = biological target: Rap guanine nucleotide exchange factor 4 (Homo sapiens) (UniProt Q8WZA2); test: Confirmatory qHTS for agonist of cAMP-regulated guanine nucleotide exchange factor 4 (EPAC2) (AID 1645884);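 further: nucleotide exchange releases bodipy-GDP from Rap1 and this lowers its fluorescence; nearly all actives have a fitted effect of over 65% in size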
Rap guanine nucleotide exchange factor 4 (Homo sapiens), sequence (Q8WZA2 whole entry, looked up): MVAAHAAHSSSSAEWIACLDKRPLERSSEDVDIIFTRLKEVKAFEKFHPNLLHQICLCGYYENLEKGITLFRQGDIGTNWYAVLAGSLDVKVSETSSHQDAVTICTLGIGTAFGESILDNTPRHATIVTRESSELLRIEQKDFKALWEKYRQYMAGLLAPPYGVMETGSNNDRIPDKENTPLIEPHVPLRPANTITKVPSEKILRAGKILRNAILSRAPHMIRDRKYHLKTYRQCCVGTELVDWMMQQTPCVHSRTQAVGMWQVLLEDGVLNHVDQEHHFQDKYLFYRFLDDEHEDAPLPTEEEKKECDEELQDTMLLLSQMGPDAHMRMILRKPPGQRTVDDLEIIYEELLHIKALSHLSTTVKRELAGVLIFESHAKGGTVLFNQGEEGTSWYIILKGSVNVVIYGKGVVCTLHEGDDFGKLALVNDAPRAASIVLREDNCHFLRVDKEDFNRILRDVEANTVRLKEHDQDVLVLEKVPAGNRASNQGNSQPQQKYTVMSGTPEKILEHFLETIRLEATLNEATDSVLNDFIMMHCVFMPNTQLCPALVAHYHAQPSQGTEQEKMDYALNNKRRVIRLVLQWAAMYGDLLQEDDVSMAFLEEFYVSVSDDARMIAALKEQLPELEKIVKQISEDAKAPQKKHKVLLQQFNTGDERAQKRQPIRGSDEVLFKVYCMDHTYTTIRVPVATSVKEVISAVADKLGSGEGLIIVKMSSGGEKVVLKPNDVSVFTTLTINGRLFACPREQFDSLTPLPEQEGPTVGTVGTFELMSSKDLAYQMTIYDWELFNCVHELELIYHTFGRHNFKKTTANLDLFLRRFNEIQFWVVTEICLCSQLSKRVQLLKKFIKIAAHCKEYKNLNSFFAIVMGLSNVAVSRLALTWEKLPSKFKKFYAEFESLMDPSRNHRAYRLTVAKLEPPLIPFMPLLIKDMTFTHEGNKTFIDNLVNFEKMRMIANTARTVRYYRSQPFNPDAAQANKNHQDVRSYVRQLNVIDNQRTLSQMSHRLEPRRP

[3] = biological target: Rap guanine nucleotide exchange factor 4 (Homo sapiens) (UniProt Q8WZA2); test: Confirmatory qHTS for antagonist of cAMP-regulated guanine nucleotide exchange factor 4 (EPAC2) (AID 1645885); further: nearly all actives have a fitted effect of over 25% in size; further: potency means the concentration at half of the fitted maximal effect
[4] = biological target: Rap guanine nucleotide exchange factor 3 (Homo sapiens) (UniProt O95398); test: Counterscreen qHTS for antagonist of cAMP-regulated guanine nucleotide exchange factor 3 (EPAC1) (AID 1645888);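 further: fluorescence loss as bound BODIPY-GDP is released from Rap1B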
Method in brief: (§1)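 Measured: fluorescence of BODIPY-GDP bound to Rap1B, which falls as exchange proceeds. Conditions include 50 uM competing GDP, 5 and 30 min reads, and a later cAMP challenge for antagonist detection.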

[5] = biological target: Rap guanine nucleotide exchange factor 3 (Homo sapiens) (UniProt O95398); test: Counterscreen qHTS for agonist of cAMP-regulated guanine nucleotide exchange factor 3 (EPAC1) (AID 1645889); further: nearly all actives have a fitted effect of over 40% in size
Method in brief: as §1

SMILES: Cc1ccc2oc(=O)n(CCOc3ccccc3C)c2c1
- Potency [1]: inactive
- activation [2]: 11.2% [at 17.1 µM, percent relative to cAMP agonist control]
- Potency [3]: inactive
- activity change, negative = inhibition [4]: -6.86% [at 30.8 µM]
- activation [5]: 15.6% [at 30.8 µM]

SMILES: CCOc1cc(/C=C(/C#N)c2ccc(Cl)cc2)cc(Cl)c1OCC(=O)O
- Potency [1]: inactive
- activation [2]: 3.22% [at 17.1 µM, percent relative to cAMP agonist control]
- Potency [3]: inactive
- activity change, negative = inhibition [4]: -8.72% [at 30.8 µM]
- activation [5]: 10.8% [at 30.8 µM]

SMILES: Cc1ccc(-n2nnnc2SCC(=O)NCC2(N3CCOCC3)CCCCC2)cc1
- Potency [1]: inactive
- Potency [2]: inactive
- Potency [3]: inactive
- Potency [4]: inactive
- Potency [5]: inactive

SMILES: CC(=O)c1c(C)[nH]c(C(=O)OCC(=O)c2ccc3c(c2)NC(=O)CO3)c1C
- Potency [1]: inactive
- Potency [2]: inactive
- Potency [3]: inactive
- Potency [4]: inactive
- Potency [5]: inactive

SMILES: COc1cc(NC2c3ncccc3C(=O)N2Cc2ccco2)cc(OC)c1 (stereo not given)
- Potency [1]: inactive
- Potency [2]: inactive
- Potency [3]: inactive
- Potency [4]: inactive
- Potency [5]: inactive

SMILES: CCC(C(=O)O)N1C(=O)/C(=C/C(C)=C/c2ccccc2)SC1=S (stereo not given)
- Potency [1]: inactive
- Potency [2]: inactive
- Potency [3]: 75.7 µM (active)
- Potency [4]: inactive
- Potency [5]: inactive

SMILES: O=[N+]([O-])c1cc2oc3c(c2c(C=NCc2ccncc2)c1O)CCCC3
- Potency [1]: inactive
- activation [2]: 1.74% [at 17.1 µM, percent relative to cAMP agonist control]
- Potency [3]: inactive
- activity change, negative = inhibition [4]: -19.5% [at 30.8 µM]
- activation [5]: 15.1% [at 30.8 µM]

SMILES: Cc1ccc(C(C)C)c(OCCCn2c(=O)oc3ccc(C)cc32)c1
- Potency [1]: inactive
- Potency [2]: inactive
- Potency [3]: inactive
- Potency [4]: inactive
- Potency [5]: inactive

SMILES: Cc1ccc(S(=O)(=O)Nc2ccc(S(=O)(=O)Nc3nccs3)cc2)cc1C
- Potency [1]: inactive
- Potency [2]: inactive
- Potency [3]: inactive
- Potency [4]: inactive
- Potency [5]: inactive

SMILES: COc1ccc(OC)c(C(=O)/C=C/c2ccccc2C(F)(F)F)c1
- Potency [1]: inactive
- Potency [2]: inactive
- Potency [3]: inactive
- Potency [4]: inactive
- Potency [5]: inactive

SMILES: O=C(N[C@H](Cc1ccc(Cl)cc1)C(=O)O)OCC1c2ccccc2-c2ccccc21
- Potency [1]: inactive
- activation [2]: -11.8% [at 17.1 µM, percent relative to cAMP agonist control]
- Potency [3]: inactive
- activity change, negative = inhibition [4]: -5.81% [at 30.8 µM]
- activation [5]: 8.84% [at 30.8 µM]

SMILES: CCCN1C(=O)c2ccccc2NC1c1ccc(Cl)c(Cl)c1 (stereo not given)
- Potency [1]: inactive
- activation [2]: 5.07% [at 17.1 µM, percent relative to cAMP agonist control]
- Potency [3]: inactive
- activity change, negative = inhibition [4]: -17% [at 30.8 µM]
- activation [5]: 12.5% [at 30.8 µM]

SMILES: O=C(NCC(c1ccco1)N1CCCC1)c1ccccc1Sc1ccc(C(F)(F)F)cc1[N+](=O)[O-] (stereo not given)
- Potency [1]: inactive
- Potency [2]: inactive
- Potency [3]: inactive
- Potency [4]: inactive
- Potency [5]: inactive

SMILES: CCCN(CCC)C(=O)Cn1c(=O)c2sccc2n2c(=S)sc(-c3ccccc3)c12
- Potency [1]: inactive
- activation [2]: 2.59% [at 17.1 µM, percent relative to cAMP agonist control]
- Potency [3]: inactive
- activity change, negative = inhibition [4]: -19.9% [at 30.8 µM]
- activation [5]: -0.211% [at 30.8 µM]

SMILES: NS(=O)(=O)c1ccc(N/N=C/c2ccccc2C(=O)O)c([N+](=O)[O-])c1
- Potency [1]: inactive
- Potency [2]: inactive
- Potency [3]: inactive
- Potency [4]: inactive
- Potency [5]: inactive

SMILES: CC(=O)Nc1ccc(NC(=S)NC(=O)/C=C/c2ccco2)cc1
- Potency [1]: inactive
- Potency [2]: inactive
- Potency [3]: inactive
- Potency [4]: inactive
- Potency [5]: inactive

SMILES: O=C(/C=C/c1ccc(Br)o1)NCc1ccccc1
- Potency [1]: inactive
- activation [2]: -1.62% [at 17.1 µM, percent relative to cAMP agonist control]
- Potency [3]: inactive
- activity change, negative = inhibition [4]: 13% [at 30.8 µM]
- activation [5]: 21.3% [at 30.8 µM]

SMILES: COC1=C(Nc2ccc(O)cc2)C(=O)c2ccccc2C1=O
- Potency [1]: inactive
- activation [2]: 5% [at 17.1 µM, percent relative to cAMP agonist control]
- Potency [3]: inactive
- activity change, negative = inhibition [4]: 4.79% [at 30.8 µM]
- activation [5]: 25.2% [at 30.8 µM]

SMILES: CN(CC(=O)Nc1ccccc1C(F)(F)F)C(=O)c1cc(-c2cccs2)nn1-c1ccccc1
- Potency [1]: inactive
- Potency [2]: inactive
- Potency [3]: inactive
- Potency [4]: inactive
- Potency [5]: inactive

SMILES: N#Cc1c(-c2ccccc2)c(C#N)c2nc3ccccc3n2c1N
- Potency [1]: inactive
- Potency [2]: inactive
- Potency [3]: 84.9 µM (active)
- Potency [4]: inactive
- Potency [5]: inactive

SMILES: Cc1cc(C(=O)Cn2ncc(Cl)c(Cl)c2=O)c(C)n1CC(F)(F)F
- Potency [1]: inactive
- activation [2]: 1.17% [at 17.1 µM, percent relative to cAMP agonist control]
- Potency [3]: inactive
- activity change, negative = inhibition [4]: -8.86% [at 30.8 µM]
- activation [5]: 8.2% [at 30.8 µM]

SMILES: C=CCN1C(=O)/C(=C/c2ccc(OC(C)=O)c(OCC)c2[N+](=O)[O-])SC1=S
- Potency [1]: inactive
- activation [2]: 0% [at 17.1 µM, percent relative to cAMP agonist control]
- Potency [3]: inactive
- activity change, negative = inhibition [4]: 12.5% [at 30.8 µM]
- activation [5]: 52.7% [at 30.8 µM]
